Source: PubChem (several laboratories)
GIRK2 act – activators of NPY4-receptor-primed GIRK2 channels, summary, cell-based, HEK293, thallium flux. G protein-activated inward rectifier potassium channel 2 (Homo sapiens), P48051. HEK293 GIRK2/NPY4 cells, thallium flux fluorescence. activation (% efficacy), % for hits at 37.5 µM. 34,000 tested, under 10 active. AID 1259324, 2017;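 active = primary screen hit, no activity in plain HEK293 cells, and in GIRK2-only cells above 5% efficacy rising with concentration; inactive = the rest, including fluorescent compounds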;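 note: efficacy is normalized control-subtracted fluorescence 15 s after thallium addition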
Target sequence (P48051 whole entry, looked up): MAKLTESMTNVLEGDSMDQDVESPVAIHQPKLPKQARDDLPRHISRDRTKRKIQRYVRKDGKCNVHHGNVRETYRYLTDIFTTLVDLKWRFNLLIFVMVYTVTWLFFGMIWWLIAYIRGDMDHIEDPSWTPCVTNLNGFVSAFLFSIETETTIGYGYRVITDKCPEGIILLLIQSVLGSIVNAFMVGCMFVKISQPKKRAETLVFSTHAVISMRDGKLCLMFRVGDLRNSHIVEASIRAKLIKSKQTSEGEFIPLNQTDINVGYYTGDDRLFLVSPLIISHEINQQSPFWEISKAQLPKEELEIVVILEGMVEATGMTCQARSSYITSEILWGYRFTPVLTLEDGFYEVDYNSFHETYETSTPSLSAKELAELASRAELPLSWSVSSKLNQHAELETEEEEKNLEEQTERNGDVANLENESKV
AMPAR-TARP mod – modulators of GluA2-stargazin AMPA receptor complexes, primary screen, cell-based, membrane potential dye; Voltage-dependent calcium channel gamma-2 subunit (Mus musculus) + Glutamate receptor 2 …; HEK293 GluA2+stargazin, membrane potential dye (FDSS), glutamate EC50; hits were called plate by plate, in both directions; calls only at 30 µM; actives 3.5% (n = 40,000);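 active = any of four per-well response measures lying three or more SD from its plate-wide compound average, in either direction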
Calls only; . = inactive; / = not tested or not shown; + = active, no number. The entries come from a sample that favours hits as a whole.

SMILES | GIRK2 act | AMPAR-TARP mod
CC(C)(C)CC(C)(C)c1ccc(OCC(=O)Nc2nccs2)cc1 | . | .
COC(=O)NCC1(c2ccc(OC)cc2)CCCC1 | . | .
Cc1cc(C)n(-c2cc(NCCNC(=O)Nc3cccc(C(F)(F)F)c3)ncn2)n1 | . | .
Cc1ccc(Nc2cc(C)nc(N3CCN(C(=O)COc4ncccn4)CC3)n2)cc1 | . | +
O=S(=O)(CCc1ccccc1)N1CCOC(c2ccccc2)C1 (stereo unspecified) | . | /
O=C(c1nc2ccccc2s1)N(CCc1ccccc1)Cc1ccccn1 | . | +
Cc1cc(N(C)C)nc(NCCNC(=O)Nc2cccc(C(F)(F)F)c2)n1 | . | +
CSCCn1c(=NC(=O)c2ccn(C)n2)sc2cc3c(cc21)OCCO3 | . | +
O=C(c1ccccc1)c1ccc(OCC(O)CN2CCN(S(=O)(=O)N3CCOCC3)CC2)cc1 (stereo unspecified) | / | .
COc1cc(/C=C/C(=O)NCCCn2cccc2)cc(OC)c1OC | . | +
O=S(=O)(NCC(O)(c1ccco1)C1CC1)c1ccc(F)c(Cl)c1 (stereo unspecified) | . | +
CCOCC(=O)NCC1CCN(C(=O)c2snnc2C)CC1 | . | .
O=C(CSc1nccn2nc(-c3ccccc3)cc12)NCCc1ccccc1 | . | .
COc1cc(-c2nnc(NC(=O)c3ccc(C(C)=O)cc3)o2)cc(OC)c1OC | / | +
COC(=O)c1cccc(NS(=O)(=O)c2ccc(F)cc2)c1C | / | .
CCc1c(C#N)c(SCCC(=O)NCc2ccc3c(c2)OCO3)nc2c1C(=O)CC(C)(C)C2 | . | .
COc1ccc(CCNC(=O)NCCC(O)c2ccco2)cc1 (stereo unspecified) | . | .
CN(C)C(CNC(=O)Cc1cccc2ccccc12)c1ccc(F)cc1 (stereo unspecified) | / | .
Cc1cc(C)c2sc(N(CCCN(C)C)C(=O)c3ccn(C)n3)nc2c1 | . | +
COC(=O)c1ccc(C(=O)N(CCc2ccccc2)Cc2ccccn2)cc1 | . | .
CCSc1ccccc1C(=O)NCC1(c2ccc(OC)cc2)CCCC1 | . | +
O=C(Nc1ccc2nccnc2c1)c1csc2c1CCCC2 | . | +
COCCNC(=O)C(=O)NCC1(c2cccs2)CC1 | . | .
COc1ccc(NC(=O)c2ccc(=O)n(CC(=O)Nc3ccccc3C)n2)cc1 | . | .
O=C(NCC(c1ccc(F)cc1)N1CCOCC1)NC1CCCCC1 (stereo unspecified) | / | .
SMILES | GIRK2 act | AMPAR-TARP mod
O=C(Nc1ccc2cn[nH]c2c1)C1CCCN(c2ccc(-n3ccnc3)nn2)C1 (stereo unspecified) | . | .
O=C(CCCc1ccccc1)N1CCN(c2nccn2-c2cccc(Cl)c2)CC1 | . | +
O=S(=O)(NCC(O)c1ccsc1)c1ccc(F)c(Cl)c1 (stereo unspecified) | . | .
CCc1nc(-n2nc(C)cc2N)c2c3c(sc2n1)CCC3 | . | +
O=C(NCC1CCN(Cc2ccsc2)CC1)C(=O)Nc1ccccc1Cl | . | .
O=C(CS(=O)(=O)c1ccc(Cl)s1)Nc1ccc(Oc2ccccc2)cc1 | . | .
O=C(Nc1ccc(O)c(-c2nc3ccccc3s2)c1)c1ccno1 | . | .
Cc1ccc(Cn2c(-n3nc(C)cc3C)nc3c2c(=O)n(CC(N)=O)c(=O)n3C)cc1 | . | .
CCCCn1c(-c2ccc([N+](=O)[O-])cc2)nc2c(c(=O)c3ccccc3n2C)c1=O | / | +
O=C(CCCn1nc(-c2ccccc2)ccc1=O)Nc1ccccc1F | . | .
COc1ccc(NC(=O)C(C)Sc2nnnn2-c2ccccc2)cc1 (stereo unspecified) | / | .
COc1ccccc1NC(=O)CN1CCC(c2nnc(-c3ccco3)o2)CC1 | . | .
CCCOC(=O)CC1C(=O)NCCN1C(=S)NC(=O)Cc1ccc(Cl)cc1 (stereo unspecified) | . | /
CCOc1ccccc1NC(=O)Cn1c(C)cc(C)c(-c2nc(-c3ccc(Cl)cc3)no2)c1=O | / | +
O=C(/C=C/c1cccs1)NCCn1nc(-c2ccc(Cl)cc2)ccc1=O | . | /
COc1ccc(CCC(=O)NCCn2ncc3c(N4CCCC4)ncnc32)cc1 | . | .
COc1ccc(OC)c2sc(N(CCN3CCOCC3)C(=O)/C=C/c3ccccc3)nc12 | / | .
O=C(CN1CCC(c2nnc(C3CC3)o2)CC1)NCCc1ccccc1 | . | +
Cc1c(Cl)cccc1NC(=O)c1ccc(=O)n(Cc2cccc([N+](=O)[O-])c2)c1 | . | .
CCNc1cc(C)nc(N2CCN(C(=O)COc3ccccc3)CC2)n1 | . | .
COc1ccc(NC(=O)Cn2c(C)cc(C)c(-c3nc(-c4ccc(Cl)cc4)no3)c2=O)cc1 | / | .
O=C(Nc1ccc2nccnc2c1)c1ccc2c(c1)OCCO2 | . | +
COc1cn(CC(=O)Nc2cccc(C(F)(F)F)c2)c(CSc2nc(C)cc(C)n2)cc1=O | . | .
CCSc1nc2c(c(=O)[nH]1)C(c1cccc(F)c1)C1=C(CC(C)(C)CC1=O)N2 (stereo unspecified) | / | .
NC(=O)c1c(NC(=O)CCCS(=O)(=O)c2ccccc2)sc2c1CCCC2 | . | .
SMILES | GIRK2 act | AMPAR-TARP mod
COc1ccc2sc(=NC(=O)c3ccno3)n(CCSC)c2c1 | . | +
COC(=O)c1ccccc1NC1=C/C(=N/S(=O)(=O)c2ccc(F)cc2)c2ccccc2C1=O | / | +
COc1ccc(NC(=O)C(=O)c2cn(CC(=O)N3CCOCC3)c3ccccc23)cc1 | / | .
CC(C)Sc1cccc(C(=O)Nc2sccc2C#N)c1 | / | +
O=C(Nc1ccc2c(c1)OCCO2)N1CCN(c2ccc(Nc3cccnc3)nn2)CC1 | . | .
CCCn1c(=O)c2c(nc3n(-c4ccccc4OC)c(-c4ccccc4)cn23)n(C)c1=O | / | .
O=C(Cn1cnc2c(sc3ncccc32)c1=O)Nc1ccccc1C(F)(F)F | . | .
Cc1cc(C)cc(NC(=O)N2CCC3(CC2)NC(=O)N(Cc2ccc(Cl)cc2)C3=O)c1 | . | .
CN1CCN(n2c3c(c(SCC(=O)N4CCN(c5ccccc5)CC4)nc2=O)CCC3)CC1 | . | .
CC1Cc2c(NC(=O)CC3CCCC3)nn(C)c2NC1=O (stereo unspecified) | . | .
CCCCS(=O)(=O)N1CCN(c2ccc(Nc3cccc(C)n3)nn2)CC1 | . | +
Cn1cc(C(=O)N2CCCCCC2)cc(NC(=O)c2cc(Cl)ccc2Cl)c1=O | / | .
O=c1[nH]c2c(s1)C1c3ccccc3OC3CCCC(S2)C31 (stereo unspecified) | / | +
COc1ccc(NC(=O)c2nnn(-c3ccc(OC)cc3)c2N)cc1 | . | .
CCc1ccc(-n2nnnc2SC(C)C(=O)Nc2ccccc2OC)cc1 (stereo unspecified) | / | .
Cn1nc(CNC(=O)c2cccc(C#N)c2)c2ccccc2c1=O | . | +
CSc1ccccc1C(=O)N(CCc1ccccc1)Cc1ccccn1 | . | .
Cc1nc(NCCNC(=O)Nc2ccc(C)c(F)c2)cc(-n2cccn2)n1 | . | .
CCn1c(=O)c2c(nc3n(-c4ccc(OC)cc4)c(C)c(C)n23)n(C)c1=O | / | .
Cn1cc(C(=O)N2CCCCCC2)cc(NC(=O)c2ccccc2Cl)c1=O | / | +
